Assay outcomes from PubChem.
A selection: hits, their analogues and other compounds. The true share with any hit is near 12%.
PLK1 PBD inh: qHTS for Inhibitors of PLK1-PDB (polo-like kinase 1 - polo-box domain): Primary Screen. Serine/threonine-protein kinase PLK1 (Homo sapiens), P53350. Plk1 PBD binding of FITC phosphopeptide, fluorescence polarization. Potency, µM, for the others: max response, negative = inhibition, usual class: inhibitors. hit rate 2.8% among 360,000; also: series mostly up to about 57 µM; % is scaled to controls: 0 for no effect and ±100 for the full control effect; nearly all actives have a fitted effect of over 65% in size
HP1b binding inh: HTS for Inhibitors of HP1-beta Chromodomain Interactions with Methylated Histone Tails; hit rate 0.56% among 390,000; Potency, µM (highest dose often 114 µM), without a hit: at the highest dose activity change, negative = inhibition, hits mostly inhibitors; Chromobox protein homolog 1 (Homo sapiens), P83916; AlphaScreen HP1-beta / biotin-H3K9me3 peptide binding; AID 540317, 2011; also: nearly all actives have a fitted effect of over 70% in size
Target sequence (P83916 whole entry, looked up): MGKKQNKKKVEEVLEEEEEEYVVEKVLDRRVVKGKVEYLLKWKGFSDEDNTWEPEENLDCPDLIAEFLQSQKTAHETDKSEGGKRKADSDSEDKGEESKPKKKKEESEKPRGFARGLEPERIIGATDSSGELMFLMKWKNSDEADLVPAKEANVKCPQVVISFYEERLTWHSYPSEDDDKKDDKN
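AlphaScreen: HP1-beta (50 nM) preformed 30 min with biotin-H3(1-18)K9me3 peptide (50 nM) in PBS pH 7.4, 0.01% Tween-20. Compound added for 30 min at RT, then streptavidin donor/nickel chelate acceptor beads (10 ug/mL) for 30 min.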
BAZ2B block: qHTS Assay for Inhibitors of BAZ2B; Potency, µM (series often up to 114 µM), for the others: at the top dose activity change, negative = inhibition, most hits filed as inhibitors; AlphaScreen BAZ2B-H3K14Ac peptide displacement; hit rate 4.4% among 360,000; Bromodomain adjacent to zinc finger domain protein 2B (Homo sapiens), Q9UIF8; also: % is scaled to controls: 0 for no effect and ±100 for the full control effect; nearly all actives have a fitted effect of over 60% in size
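In this displacement format the biotinylated H3(5-23) peptide acetylated at Lys14 serves as ligand at 50 nM, with BAZ2B at 50 nM in PBS pH 7.4 containing 0.01% Tween-20. Donor and acceptor beads are 10 ug/mL final.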
G9a inh: qHTS Assay for Inhibitors of Histone Lysine Methyltransferase G9a | Histone-lysine N-methyltransferase EHMT2 (Homo sapiens), Q96KQ7 | G9a H3K9 monomethylation, AlphaScreen, 2 h | Potency, µM (top dose mostly 102 µM), for the others: at the top dose activity, negative = inhibition, most hits filed as inhibitors | hit rate 8.8% among 350,000 | AID 504332, 2011; also: % is scaled to controls: 0 for no effect and ±100 for the full control effect; nearly all actives have a fitted effect of over 75% in size
Target sequence (Q96KQ7 913-1193 limits assumed): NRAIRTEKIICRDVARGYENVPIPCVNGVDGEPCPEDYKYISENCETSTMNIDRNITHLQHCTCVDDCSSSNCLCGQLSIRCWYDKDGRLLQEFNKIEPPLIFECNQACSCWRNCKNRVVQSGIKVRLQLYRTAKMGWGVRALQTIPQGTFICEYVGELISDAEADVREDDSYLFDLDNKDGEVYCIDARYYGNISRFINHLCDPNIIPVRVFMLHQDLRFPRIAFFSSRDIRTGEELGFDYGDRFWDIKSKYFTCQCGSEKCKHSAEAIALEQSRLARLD
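Signal arises when biotinylated H3K9 peptide, once monomethylated, bridges streptavidin donor and antibody-captured acceptor beads. Enzyme at 20 nM was preincubated 15 min with test compounds; peptide 500 nM and SAM 20 uM then reacted for 2 h.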
Sfp inh: qHTS Assay for Inhibitors of Bacillus subtilis Sfp phosphopantetheinyl transferase (PPTase); hit rate 3.5% among 310,000; 4'-phosphopantetheinyl transferase ffp (Bacillus subtilis), Q9F4F7; AID 1490, 2009; Potency, µM, for inactives: largest response in the series, negative = inhibition, actives largely listed as inhibitors; Biochemical Sfp PPTase activity, qHTS;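 also: the enzyme is Sfp with the accession as filed and its product quenches rhodamine fluorescence; 0% = enzyme reaction without inhibitor and -100% = no enzyme wells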
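With Hepes-Na pH 7.6 buffer containing 10 mM MgCl2, Sfp (15 nM) modified BHQ-2-YbbR (12.5 uM) using rhodamine-CoA (5 uM). Two reads 30 minutes apart at 525/598 nm yielded each well's rate.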
JMJD2A Tudor: qHTS Assay for Inhibitors of JMJD2A-Tudor Domain; Potency, µM (highest dose often 114 µM), without a hit: at the highest dose activity change, negative = inhibition, usual class: inhibitors; hit rate 4.4% among 390,000; AlphaScreen JMJD2A-Tudor / H3K4me3 peptide binding; also: % is scaled to controls: 0 for no effect and ±100 for the full control effect; nearly all actives have a fitted effect of over 50% in size
* hit, by the source's call; ? = inconclusive; / = no result given; ! = repeats disagree; [ ] = dose if it differs, or a comment. Calls follow the shape of the dose curve; as a rule, active = well fitted curve in the direction sought with a large enough effect; inconclusive = small, poorly fitted or top-dose-only effect, or another doubt; inactive = no such curve, though single readings can be large; an effect the other way counts as inactive or inconclusive. Potency is read from the fitted curve at half-maximal effect.

SMILES	PLK1 PBD inh	HP1b binding inh	BAZ2B block	G9a inh	Sfp inh	JMJD2A Tudor
Cc1cccc(N2C(=O)/C(=C\c3ccc(OC(F)F)cc3)c3ccccc3C2=O)c1	2.4µM*	-20%	?	-14%[59 µM]	?	?
O=C(NC1CCCC1)C(c1cccnc1)N(C(=O)c1csnn1)c1ccccc1 (stereo unspecified)	-3%	-36%	7%	-7%	-4%	-13%
CCOC(=O)c1c(N)sc(-c2ccccc2)c1C	19µM*	?	-36%	8.9µM*	?	?
CCCn1c(O)c(N=N)c2ccccc21	-21%	14%	-36%	-36%	5%	-18%
COC(=O)c1c(NC(=O)CCCOc2cccc(C)c2)sc2c1C(C(=O)OC)CC2 (stereo unspecified)	/	?	35µM*	1.1µM*	/	?
C/C=C(\C)CN1CCN(c2cc(C)ccc2C)CC1	2%	?	-33%	1.3µM*	?	5.6µM*
CCOC(=O)c1c(C)n(C)c2ccc(OC)c(NC(=O)c3cccs3)c12	30µM*	-21%	-8%	20%[59 µM]	-8%	?
O=C(NCCN1CCCC1)c1ccc2c(c1)N(Cc1ccccc1)C(=O)c1ccccc1S2(=O)=O	-7%	32%	-22%	?	12%	-24%
Cc1cc(SCC(=O)c2ccccc2)nc(C)n1	-11%	39%	9%	50µM*	4%	-6%
COc1ccc(OC)c(C(c2c(O)nc(SC)[nH]c2=O)c2c(O)nc(SC)[nH]c2=O)c1	?	23%	-2%	50µM*	?	-14%
COc1ccc(C(=O)Nc2ccc(/C(C)=N/NC(=O)c3ccccc3O)cc2)cc1OC	-7%	21%	-2%	35%[59 µM]	1%	-9%
COCCN(C(=O)COC(=O)COc1ccc2c(c1)CCC2)c1c(N)n(Cc2ccccc2)c(=O)[nH]c1=O	1%	27%	-3%	4%[0.501 µM]	/	3%
CC(=O)c1c(C)[nH]c(C(=O)Nc2nccs2)c1C	1%	-10%	?	8%	-1%	22µM*
CCOCCCNCC(=O)Nc1cc(S(=O)(=O)N2CCOCC2)ccc1N1CCOCC1	4%	31%	/	/	/	-12%
C#C[C@]1(O)CC[C@@H]2[C@H]3CCC4=CC(=O)CC[C@H]4[C@H]3C(=C)C[C@@]21CC	/	/	/	3%[12.7 µM]	6%	/
Cc1ccc(C)c(N2CCN(c3ccc4cc(S(=O)(=O)N5CCCCC5)ccc4n3)CC2)c1	-18%	35%	?	?	-17%	11%
Cc1ccc(NNC(=O)c2c(C)noc2C)cc1Cl	-10%	68%	-11%	7.1µM*	-10%	-10%
COc1cc([N+](=O)[O-])cc(/C=N/NC(=O)C(O)(c2ccccc2)c2ccccc2)c1O	-3%	18%	?	-3%	0%	-28%
O=C(CSc1nnc(-c2ccccc2Cl)o1)N1CCCc2ccccc21	/	46%	16%	-25%[59 µM]	/	10%
O=S(=O)(c1cccc(C(F)(F)F)c1)N1CCN(c2nc(-c3cccs3)nc3cc(Cl)ccc23)CC1	/	38%	/	/	/	-21%
COc1ccc(CC2(CO)CCN(Cc3cccnc3)CC2)cc1	-3%	46%	-16%	35µM*	8.9µM*	11%[57.1 µM]
